The panel holds about 79,000 compounds, 15% with a hit somewhere; the sample as a whole holds those more often. A number with no mark means an inactive call. Calls of active or inactive are those of the source. Cut-off read from the data, not from the text of the source: active = growth inhibition above about 70%; inactive = the rest.
Key:
[1] = NCI Yeast Anticancer Drug Screen. Data for the rad50 strain (AID 155);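 note: 0% = growth of vehicle-only cultures of the same strain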; conditions: S. cerevisiae rad50 strain growth inhibition, stronger effect = higher value
Outline: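 Relative growth inhibition (compound vs vehicle) was measured in yeast with a defined repair-gene alteration.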

[2] = NCI Yeast Anticancer Drug Screen. Data for the mec2-1 strain (AID 157); conditions: S. cerevisiae mec2-1 strain, stronger effect = higher value
Outline: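 Test agents were screened against the mec2-1 yeast strain, with defined DNA repair or cell cycle alteration. Growth was scored as inhibition against vehicle-only controls.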

[3] = NCI Yeast Anticancer Drug Screen. Data for the sgs1 mgt1 strain (AID 161);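 note: 0% = growth of cultures given vehicle only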; conditions: S. cerevisiae sgs1 mgt1 strain, stronger effect = higher value
Outline: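 Inhibition of yeast growth, normalised to vehicle-treated controls, is reported for a strain bearing genetic alterations in DNA damage repair.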

[4] = NCI Yeast Anticancer Drug Screen. Data for the cln2 rad14 strain (AID 165);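 note: 0% = growth equal to vehicle treated cultures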; conditions: S. cerevisiae cln2 rad14 strain, stronger effect = higher value
Outline: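 Growth of compound-exposed yeast (cln2 rad14 genotype) measured and expressed as inhibition relative to vehicle.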

[5] = NCI Yeast Anticancer Drug Screen. Data for the bub3 strain (AID 167); conditions: S. cerevisiae bub3 mutant strain, stronger effect = higher value
Outline: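 Screening used yeast with an engineered genetic alteration affecting cell cycle control. Compound-exposed cultures were compared with vehicle cultures, and reduced growth was taken as inhibition.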

[6] = NCI Yeast Anticancer Drug Screen. Data for the mlh1 rad18 strain (AID 175); conditions: S. cerevisiae mlh1 rad18 strain growth inhibition, stronger effect = higher value
Outline: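 In this whole-cell yeast screen, a strain with altered DNA damage repair is challenged with compound, and its growth is measured against matched vehicle-treated controls.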

[7] = at 5.0 µM (retest, dose inferred, filed as 0.5)
[8] = at 50.0 µM (retest, dose inferred, filed as 5.0)

| SMILES | growth inhibition [1, 7] | growth inhibition [1, 8] | growth inhibition ([1]; at 50.0 µM) | growth inhibition [2, 7] | growth inhibition [2, 8] | growth inhibition ([2]; at 50.0 µM) | growth inhibition [3, 7] | growth inhibition [3, 8] | growth inhibition ([3]; at 50.0 µM) | growth inhibition [4, 7] | growth inhibition [4, 8] | growth inhibition ([4]; at 50.0 µM) | growth inhibition [5, 7] | growth inhibition [5, 8] | growth inhibition ([5]; at 50.0 µM) | growth inhibition [6, 7] | growth inhibition [6, 8] | growth inhibition ([6]; at 50.0 µM) |
| --- | --- | --- | --- | --- | --- | --- | --- | --- | --- | --- | --- | --- | --- | --- | --- | --- | --- | --- |
| CCc1cccc(CC)c1NC(=O)C1=C(C)NC(C)=C(C(=O)Nc2c(CC)cccc2CC)C1c1ccc2c(c1)OCO2 | 54% | 54% | 91.9% (active) | 45% | 45% | 92.5% (active) | 45% | 45% | 93.2% (active) | 26% | 26% | 91.3% (active) | 39% | 39% | 89.2% (active) | 43% | 43% | 87.5% (active) |
| Oc1ccc2cc(Br)ccc2c1O | -28% | 97% (active) | 97.2% (active) | -11% | 97% (active) | 98.3% (active) | 10% | 98% (active) | 97.5% (active) | -24% | 97% (active) | 97% (active) | -5% | 98% (active) | 98% (active) | -7% | 97% (active) | 98.2% (active) |
| O=C(O)C1CCCCC1.[Ag] | 43% | 99% (active) | 90.3% (active) | 42% | 99% (active) | 92% (active) | 99% (active) | 99% (active) | 93.2% (active) | 99% (active) | 99% (active) | 91% (active) | 99% (active) | 100% (active) | 90.6% (active) | 34% | 100% (active) | 90.5% (active) |
| Clc1ccc(C(c2ccc(Cl)cc2)c2cncnc2)cc1 | 18% | 96% (active) | 89.8% (active) | 6% | 99% (active) | 90% (active) | 15% | 95% (active) | 89.4% (active) | 10% | 98% (active) | 89.2% (active) | 40% | 97% (active) | 84.2% (active) | 13% | 97% (active) | 86.8% (active) |
| Clc1ccccc1/C=C/c1ccnc2ccccc12 | 1% | 99% (active) | 97.7% (active) | 17% | 99% (active) | 97.8% (active) | 14% | 99% (active) | 97.9% (active) | -19% | 98% (active) | 96.8% (active) | -3% | 99% (active) | 97.9% (active) | -5% | 99% (active) | 98.2% (active) |
| CC([C@H]1CCC2C3CCC4CC5(CC[C@]4(C)C3CC[C@@]21C)c1ccccc1C(=O)N5C)N(C)C (stereo not given in full) | -11% | 81% (active) | 83.3% (active) | -11% | 55% | 89.4% (active) | 11% | 87% (active) | 89.6% (active) | 14% | 85% (active) | 73.3% (active) | 6% | 83% (active) | 86.5% (active) | 18% | 84% (active) | 78.2% (active) |
| O=C1C=C(c2ccccc2)O/C1=C/C(=O)c1ccc(Cl)cc1 | 32% | 32% | 53.3% | 32% | 32% | 65.2% | 40% | 40% | 79% (active) | 11% | 11% | 39.6% | 16% | 16% | 65% | 32% | 32% | 52.9% |
| CCCCC(Oc1cc(C(C)(C)C)c(O)c(C(C)(C)C)c1)C(=O)O (stereo not given) | 21% | 68% | 99.1% (active) | 12% | 70% (active) | 99.4% (active) | 35% | 97% (active) | 99.5% (active) | 49% | 95% (active) | 99% (active) | 3% | 97% (active) | 99.2% (active) | 27% | 97% (active) | 98.9% (active) |
| O=C(C(=Cn1c(=S)[nH]c2ccc([N+](=O)[O-])cc21)C(=O)c1ccccc1)c1ccccc1 | -10% | 3% | 98% (active) | -14% | -2% | 92.5% (active) | -7% | 1% | 92.2% (active) | -23% | -17% | 74.8% (active) | -5% | 6% | 94.9% (active) | -4% | 0% | 96.3% (active) |
| Cc1ccc(O)c(C(c2cc(C)ccc2O)c2cc([N+](=O)[O-])ccc2O)c1 | 23% | 97% (active) | 90.9% (active) | 7% | 99% (active) | 93.1% (active) | 17% | 99% (active) | 40.5% | 17% | 99% (active) | 90.8% (active) | 5% | 99% (active) | 91.8% (active) | 24% | 97% (active) | 91.3% (active) |

Source: PubChem BioAssay (NCI)
